Screening data from PubChem BioAssay.
FBPA Giardia inh: blocks Giardia fructose-bisphosphate aldolase activity; A8B2U2; purified Giardia FBPA; Potency, µM (series often up to 59.6 µM), inactives show at the top dose activity, negative = inhibition, actives largely listed as inhibitors; 290,000 tested, 0.71% active; AID 2451; also: potency is read from the fitted curve at half-maximal effect; % is scaled to controls: 0 for no effect and ±100 for the full control effect; nearly all actives have a fitted effect of over 55% in size
Target sequence (A8B2U2 whole entry, looked up): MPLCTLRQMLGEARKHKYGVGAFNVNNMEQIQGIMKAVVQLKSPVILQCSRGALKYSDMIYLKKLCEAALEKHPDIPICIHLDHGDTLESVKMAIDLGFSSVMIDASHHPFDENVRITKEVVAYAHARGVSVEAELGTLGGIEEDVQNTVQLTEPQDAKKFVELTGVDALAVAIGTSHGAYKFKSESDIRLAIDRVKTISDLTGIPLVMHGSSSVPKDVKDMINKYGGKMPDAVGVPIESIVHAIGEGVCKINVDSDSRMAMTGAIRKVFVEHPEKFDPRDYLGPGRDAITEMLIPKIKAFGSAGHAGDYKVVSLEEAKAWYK
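40 nM FBPA preincubated 10 min at RT with compound (up to 57.5 uM final), then substrate plus GAPDH/TPI/NAD/arsenate coupling and diaphorase/resazurin added. Fluorescence read after 20 min at RT, 525/598 nm.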
Shiga inhibitor: Shiga toxin inhibition; Vero cells, Shiga toxin protein synthesis inhibition reporter; inhibition, % at 38.7 µM; 290,000 tested, 9.2% active; AID 2315; in the data active = inhibition mostly above about 28%, no sharp cut-off; inactive = mostly below about 43%; also: 0% is about no effect
Pf growth 96h: P. falciparum growth inhibition at 96 hour, primary screen for plastid delayed-death inhibitors; 320,000 tested, 6.9% active; P. falciparum luciferase reporter growth, 96 h; AID 504834; Potency, µM (titrated, usually from 28.7 µM), for inactives: at the highest dose activity change, negative = inhibition, actives largely listed as inhibitors; also: potency is read from the fitted curve at half-maximal effect; % is scaled to controls: 0 for no effect and ±100 for the full control effect
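Two-generation exposure (96 h) targets delayed-death phenotype. Reporter parasites carrying integrated firefly luciferase, in red cells at 2% hematocrit and 0.05% parasitemia final, kept at 37 C, 5% CO2; luminescence loss indicates inhibition.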
Pf growth 48h: P. falciparum growth inhibition at 48 hours (one generation); P. falciparum luciferase growth in erythrocytes, 48 h; Potency, µM (doses to about 28.7 µM), inactives show at the highest dose activity change, negative = inhibition, usual class: inhibitors; 310,000 tested, 5.9% active; also: potency is read from the fitted curve at half-maximal effect; % is scaled to controls: 0 for no effect and ±100 for the full control effect
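First compound was added to culture medium, then infected red cells at 0.1% parasitemia and 2% hematocrit (final). After incubation at 37 C under 5% CO2, luciferase detection reagent was dispensed and light output recorded.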
NS1 function inh: inhibitors of influenza NS1 protein function; Potency, µM (highest dose often 46.1 µM), for inactives: at the top dose activity, positive = more growth; 270,000 tested, 0.4% active; calls by dose curve; also: potency is read from the fitted curve at half-maximal effect; actives are rising curves; nearly all actives have a fitted effect of over 50% in size
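Recovery from NS1-induced slow growth read by OD600 in budding yeast switched to galactose assay medium (pH 6.0, -URA) at 1:100 dilution. Compound 23 nl per well; the matching strain lacking NS1 serves as control.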
CHX counter: counter-screen for Shiga toxin inhibitors: cycloheximide protein synthesis inhibition; cell reporter, cycloheximide protein synthesis inhibition counterscreen; max response, %; 300,000 tested, 12% active; AID 2314; in the data active = max response mostly above about 13%, no sharp cut-off; inactive = mostly below about 14%; also: read at 38.3 µM for the half of the compounds with a filed dose; 0% is about no effect
Flu NS1 inh: validation of influenza NS1 protein function inhibitors | shares compounds with NS1 function inh | influenza NS1 function cell assay, 15-point titration | activity change, negative = inhibition, % at 32.9 µM | 1,400 tested, under 10 active | AID 492980; calls by dose curve; also: 0% is about no effect
Flu PR8 replic: influenza NS1 inhibitors: inhibition of influenza A/PR/8/34 replication. shares compounds with NS1 function inh. MDCK infected influenza A/PR/8/34, virus titer TCID50; active compounds read low. virus titer (log TCID50), log10 TCID50 at 5 µM. 95 tested, 30% active. AID 504647; call rule not given here
* hit, by the source's call; i = inactive; ? = inconclusive; nt = no result given; [ ] = remark or other dose. An excerpt weighted towards active compounds, which were near 21% of everything screened. Unless noted, calls follow the shape of the dose curve; as a rule, active = well fitted curve in the direction sought with a large enough effect; inconclusive = small, poorly fitted or top-dose-only effect, or another doubt; inactive = no such curve, though single readings can be large; an effect the other way counts as inactive or inconclusive.

SMILES | FBPA Giardia inh | Shiga inhibitor | Pf growth 96h | Pf growth 48h | NS1 function inh | CHX counter | Flu NS1 inh | others
Cc1[nH]n(-c2ccccc2)c(=O)c1/C=N/c1ccccn1 | 0.7% | 5.6 | 11.5% | 5.8% | -4.4% | 1.3 | nt
CCc1cc(=O)oc2cc(C)cc(OCC(=O)N[C@@H](CSCc3ccccc3)C(=O)O)c12 | 22.0% | 18.9 | -14.9% | ? | 10µM* | -2.1 | 24.9 | Flu PR8 replic=7.33*
COc1ccc(OC)c(S(=O)(=O)n2nnc3ccccc32)c1 | 5.4% | -2.9 | ? | 16.3% | ? | -1.0 | -38.1
Cc1cc(NC(=O)Nc2ccc(F)cc2F)n(C)n1 | -3.0% | 0.7 | 72.6% | 32.2% | nt | 3.7 | nt
Cc1cc(N2C(=O)C(O)=C(C(=O)c3ccc(C)o3)C2c2cccs2)no1 (stereo unspecified) | 6.7% | 7.0 | ? | -5.1% | 11.2µM* | 1.3 | -25.7
Cc1coc2c1c(C)cc1oc(=O)c(CC(=O)N[C@@H](C)C(=O)O)c(C)c12 | 3.1% | -12.8 | -1.9% | 15.5% | 1.1% | -0.3 | nt
O=C(O)CCC(=O)N1CCN(c2ccc(C(=O)c3ccc(F)cc3)cc2)CC1 | 2.1% | 12.3 | nt | -16.0% | -8.8% | 0.5 | nt
COc1cccc(NC(=O)Nc2cc(C(=O)O)ccc2C)c1 | 9.0% | -3.7 | i | 28.5% | nt | -3.1 | nt
CC1(c2ccccc2)NC(=O)N(CC(=O)Nc2ccccc2C(=O)N2CCCCC2)C1=O (stereo unspecified) | nt | nt | 7.0% | -16.4% | nt | nt | nt
COc1ccc(Oc2nc(C)cc(C)c2C#N)cc1 | 0.7% | -6.2 | nt | ? | ? | -5.7 | -1.1
CC(=O)c1ccc(NC(=O)COC(=O)c2c3c(nc4ccccc24)/C(=C\c2cccs2)CCC3)cc1 | -0.1% | 16.9 | ? | ? | ? | 14.7* | -4.6
CN(Cc1cn(C)nc1-c1cccc(Cl)c1)C1CCOCC1 | -2.5% | -20.7 | 27.4% | 0.0% | -2.0% | -1.2 | nt
CN1CCN(c2cc([N+](=O)[O-])ccc2Cl)CC1 | 1.1% | 19.6 | -22.3% | -0.1% | nt | -4.2 | nt
CCCc1cc(=O)oc2cc(OCC(=O)N3CCC(C(=O)O)(c4ccccc4)CC3)ccc12 | 7.1% | -3.3 | ? | ? | 11.2µM* | -5.1 | ?
O=C(N/N=C/c1c[nH]c2ccccc12)c1cc(-c2ccc3ccccc3c2)n[nH]1 | -0.1% | 64.2* | 3.1% | -45.0% | ? | 49.5* | -2.9
CCOc1ccc(NC(=O)c2cccnc2C(=O)O)cc1 | ? | 17.7 | 4.3% | 51.3% | 4.47µM* | 18.3 | 1.7
COc1cccc(NC(=O)CC2S/C(=N\S(=O)(=O)c3ccccc3)N(c3ccccc3)C2=O)c1 (stereo unspecified) | -7.8% | -4.4 | 20.1% | 24.3% | 10µM* | -2.6 | 19.6
O=c1c(/C=N\NS(=O)(=O)c2ccccc2)coc2ccc(Cl)cc12 | -17.2% | -8.3 | 22.4% | 5.2% | -25.3% | -1.1 | nt
CCc1cccc(NC(=O)C2CCN(S(=O)(=O)c3ccc4c(c3)NC(=O)CO4)CC2)c1 | nt | 22.7 | 49.9% | -11.8% | 18.0% | -4.9 | nt
COc1cc2oc3ccccc3c2cc1N(CC(=O)N(C)C)S(=O)(=O)c1ccccc1 | 5.0% | -18.6 | ? | ? | 3.6% | -2.7 | nt
Cc1cccn2c(=O)c3c(nc12)N1CCC(Cc2ccccc2)CC1C1(C3)C(=O)N(C)C(=O)N(C)C1=O (stereo unspecified) | -22.8% | -12.8 | ? | ? | ? | 7.2 | nt
Cc1ccccc1OCC(=O)Nc1ccc2c(c1)Cc1ccccc1-2 | 4.3% | -10.1 | ? | ? | 4.5% | 18.3 | nt
COc1ccc(C(=O)NNC(=O)Cc2ccc([N+](=O)[O-])cc2)cc1 | 3.4% | -8.7 | -3.3% | 29.0% | 1.5% | -3.6 | nt
C(=N\N1CCN(Cc2cccc3ccccc23)CC1)/c1cccnc1 | 12.1% | 7.3 | ? | 14.4% | 10µM* | -3.9 | -5.1
Cc1cccc(NC(=S)/N=C(\N)Nc2nc(C)c3ccccc3n2)c1 | 10.5% | 49.9 | 10.4µM* | -2.0% | 10µM* | 29.8* | -37.0
SMILES | FBPA Giardia inh | Shiga inhibitor | Pf growth 96h | Pf growth 48h | NS1 function inh | CHX counter | Flu NS1 inh | others
CCOC(=O)C1=C(C)N=C2SC(C)C(=O)N2C1c1ccc(OC(C)=O)c(OC)c1 (stereo unspecified) | -11.9% | 6.3 | -25.1% | ? | 24.3% | -1.0 | nt
N#Cc1nc(-c2ccco2)oc1NCCCN1CCOCC1 | 1.9% | 47.2 | 48.5% | nt | 2.51µM* | -1.5 | 19.9
O=C(N/N=C/c1ccc2c(c1)OCO2)c1cc(-c2ccc(F)cc2)nc2ccccc12 | 7.8% | 91.7* | ? | 20.1% | ? | 50.4* | -0.9
CN(C)c1ccc(-c2ccc([C@H]3[C@@H]4C=CCC[C@@]4(C)C(=O)N3Cc3ccccc3)c(F)c2)cc1 | -1.8% | -3.8 | ? | 9.28µM* | 5.62µM* | 12.0 | -27.4
COc1cccc(-c2cc(=O)c3cc(NC(=O)c4ccc(N(C)C)cc4)ccc3[nH]2)c1 | -0.9% | -13.1 | 13.1µM* | 10.4µM* | 12.6µM* | -8.3 | 1.7
CCOC(=O)CCc1c(C)c2ccc(OCc3ccc([N+](=O)[O-])cc3)cc2oc1=O | 9.8% | -9.7 | 0.0% | 37.0% | 1.3% | -3.7 | nt
Cc1n[nH]c(C)c1CCc1nc2c3ccccc3nc(SCC(N)=O)n2n1 | -3.0% | 3.8 | ? | 48.6% | 3.16µM* | 3.2 | -7.0
COc1ccc(Br)cc1C1CC(=O)N2CN(Cc3ccccc3)CSC2=C1C#N (stereo unspecified) | ? | -10.8 | 20.3% | nt | 11.2µM* | -1.5 | -15.5
Cc1ccc(NC(=S)/N=C(\N)Nc2nc(C)c3ccccc3n2)cc1C | -0.8% | 20.0 | 2.33µM* | 11.7µM* | 11.2µM* | 21.6* | -24.3
Cc1cccc(N2C(=O)SC(N(C)c3ccccc3)C2=O)c1 (stereo unspecified) | 0.8% | 11.5 | 26.1% | -7.5% | -6.6% | 12.0 | nt
Cn1c(=O)c(-c2cccs2)nc2cnc(N3CCOCC3)nc21 | 6.3% | nt | nt | nt | nt | nt | nt
Cc1csc(=O)n1CC(=O)Nc1nc2ccccc2s1 | nt | nt | ? | -1.3% | nt | nt | nt
CCC(C)N(C(=O)Cn1nnc(-c2ccc(Cl)cc2)n1)C1CCS(=O)(=O)C1 (stereo unspecified) | nt | nt | 11.2% | 2.7% | nt | nt | nt
O=C(COC(=O)C1CCN(c2ccc(C(F)(F)F)cn2)CC1)c1ccccc1 | nt | nt | 6.7% | 13.9% | nt | nt | nt
Cc1cc(C)c(S(=O)(=O)N(CC(=O)N2CCOCC2)C2CCCCC2)c(C)c1 | -4.9% | -9.0 | ? | ? | -17.8% | -5.6 | nt
